From PubChem
G9a block: G9a (human) methyltransferase inhibition | Q96KQ7 | G9a H3K9 monomethylation, AlphaScreen, 2 h | Potency, µM (highest dose often 102 µM), without a hit: at the top dose activity, negative = inhibition, usual class: inhibitors | 350,000 compounds, 8.8% hits; further: on the % scale 0 is the no-effect control and ±100 the full control effect; nearly all actives have a fitted effect of over 75% in size
Target sequence (Q96KQ7 913-1193 limits assumed): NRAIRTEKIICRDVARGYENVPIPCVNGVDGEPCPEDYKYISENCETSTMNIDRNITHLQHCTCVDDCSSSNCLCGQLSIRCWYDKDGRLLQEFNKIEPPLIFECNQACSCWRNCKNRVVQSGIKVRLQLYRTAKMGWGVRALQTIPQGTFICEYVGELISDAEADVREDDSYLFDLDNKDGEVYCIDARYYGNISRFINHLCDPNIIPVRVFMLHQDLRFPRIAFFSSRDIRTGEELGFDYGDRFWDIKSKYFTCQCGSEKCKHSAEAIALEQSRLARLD
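G9a (20 nM) was preincubated 15 min with compound, then reacted 2 h at room temperature with 500 nM biotin-H3K9 peptide and 20 µM SAM. Monomethyl-H3K9 detected by AlphaScreen using anti-H3K9me1 antibody.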
L3MBTL1 block: blocks human L3MBTL1 | 230,000 compounds, 0.66% hits | Q9Y468 | AlphaScreen L3MBTL1–H3K9me1 peptide binding | AID 485360 | Potency, µM (titrated, usually from 57.1 µM), for inactives: at the highest dose activity, negative = inhibition, most hits filed as inhibitors; further: on the % scale 0 is the no-effect control and ±100 the full control effect; nearly all actives have a fitted effect of over 60% in size
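AlphaScreen proximity signal between nickel-chelate acceptor and streptavidin donor beads (final 10 ug/mL) reports binding of 50 nM L3MBTL1 to 75 nM biotin-H3 K9me1 peptide; complex incubated with compounds 30 min at room temperature; cefsulodin titration as control.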
JMJD2A Tudor: blocks the human JMJD2A Tudor domain | AlphaScreen JMJD2A-Tudor / H3K4me3 peptide binding | Potency, µM (highest dose often 114 µM), without a hit: top-dose activity change, negative = inhibition, usual class: inhibitors | 390,000 compounds, 4.4% hits; further: on the % scale 0 is the no-effect control and ±100 the full control effect; nearly all actives have a fitted effect of over 50% in size
BAZ2B inh: BAZ2B (human) inhibition; AID 504333; Potency, µM (highest dose often 114 µM), for inactives: at the top dose activity change, negative = inhibition, most hits filed as inhibitors; 360,000 compounds, 4.4% hits; AlphaScreen BAZ2B-H3K14Ac peptide displacement; further: on the % scale 0 is the no-effect control and ±100 the full control effect; nearly all actives have a fitted effect of over 60% in size
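Inhibition is scored as reduced AlphaScreen emission. The BAZ2B/b-H3(5-23)K14Ac complex (50 nM each) in PBS pH 7.4, 0.01% Tween-20 meets compound (up to 110 uM) for 30 min at RT before bead addition.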
HP1b chromo inh: inhibitors of HP1-beta chromodomain binding to methylated histone tails | P83916 | Potency, µM (doses to about 114 µM), without a hit: top-dose activity change, negative = inhibition, most hits filed as inhibitors | 390,000 compounds, 0.56% hits | AlphaScreen HP1-beta / biotin-H3K9me3 peptide binding | AID 540317; further: nearly all actives have a fitted effect of over 70% in size
Target sequence (P83916 whole entry, looked up): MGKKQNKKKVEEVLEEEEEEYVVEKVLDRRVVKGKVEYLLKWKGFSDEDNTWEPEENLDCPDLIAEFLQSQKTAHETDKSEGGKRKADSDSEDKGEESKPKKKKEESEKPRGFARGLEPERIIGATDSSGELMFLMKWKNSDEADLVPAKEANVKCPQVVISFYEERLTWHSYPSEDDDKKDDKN
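HP1-beta protein (50 nM final) preincubated 30 min at room temperature with biotinylated H3(1-18)K9me3 peptide (50 nM) in PBS pH 7.4, 0.01% Tween-20, then compound added for 30 min. AlphaScreen streptavidin donor/nickel chelate acceptor beads (10 ug/mL final), 30 min dark, luminescence read.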
* = called active by the depositor; u = inconclusive; x = no result given; [ ] = dose if it differs, or a comment. An excerpt weighted towards active compounds, which were near 11% of everything screened. The call rests on the fitted dose curve; in most records, active means well fitted inhibition curve with a large enough effect; inconclusive means small, poorly fitted or top-dose-only effect; inactive means no such curve, though single readings can be large or run the other way. Potency means the concentration at half of the fitted maximal effect.

SMILES | G9a block | L3MBTL1 block | JMJD2A Tudor | BAZ2B inh | HP1b chromo inh
COc1ccc(N2CCN(C(=O)c3ccc(SC)cc3OC)CC2)cc1 | 28µM* | u | -34% | -37% | -10%
CCCc1c(C)c2ccc(O)c(CN3CCN(c4ccc(F)cc4)CC3)c2oc1=O | u | x | 5% | 4% | 40%
Cc1nc(C(F)(F)F)c(C(=O)N/N=C(\N)c2ccccn2)s1 | 11% | x | 79µM* | 10µM* | 14%
Cc1ccc2[nH]c3c(=O)n(N)c(C)nc3c2c1 | -26% | 0% | -8% | -12% | -4%
O=C(Nc1nccs1)OCc1ccccc1 | x | x | -10% | x | 12%
COc1ccc2nc(C)cc(SCC(NC(C)=O)C(=O)OC(C)C)c2c1 (stereo unspecified) | 40µM* | -2% | -6% | -2% | 49%
C[C@@H](NCCCn1cnc2c(OCc3ccccc3)ncnc21)c1cccc2ccccc12 | x | x | -25% | x | 14%
CCOc1ccc(-n2c(SCc3ccc([N+](=O)[O-])cc3)nnc2-c2ccc(OC)cc2)cc1 | 8.9µM* | -5% | u | u | u
COc1ccc(NC(=O)c2cc(-c3ccccc3)nc3c2cnn3C(C)C)cc1 | 22%[2.33 µM] | 6% | 79µM* | -3% | u
O=C(COC(=O)c1ccccc1OC(F)F)Nc1ccc(N2CCCCC2)cc1 | 7.9µM* | -1% | -23% | -6% | 5%
COc1ccc(C(=O)Nc2ccc3nc(SCC(=O)N(C)c4ccccc4)sc3c2)cc1 | 17%[59 µM] | x | -6% | 2% | 62%
CC1(C)CC(=O)C2=C(C1)NC(=S)C(C#N)C21CCCCC1 (stereo unspecified) | 0.5µM* | x | 7.9µM* | u | u
O=C(CN1CCN(Cc2ccccc2)CC1)NCc1ccc(Cl)cc1 | 29% | 1% | -12% | -15% | 12%
Cc1nn(Cc2ccccc2)c2c1C(c1ccncc1)C(C#N)=C(N)O2 (stereo unspecified) | u | -6% | -10% | 17% | 36%
C/C=C1\COC(C(=O)NCc2ccccn2)(C(F)(F)F)C=C1C=C(C)C (stereo unspecified) | x | x | -14% | x | 16%
COc1ccc(-c2nc(CS(=O)(=O)CC(=O)Nc3cccc(C(C)=O)c3)c(C)o2)cc1 | 20µM* | x | -30% | -10% | 21%
COc1ccc(CCNC(=O)CS(=O)(=O)c2cn(CC(=O)N3CCOCC3)c3ccccc23)cc1OC | 50µM* | x | -19% | x | 26%
CCC(=O)Nc1cccc(C2=NOC3(C2)C[C@@H](C(N)=O)N(C(=O)COc2ccc(Cl)cc2)C3)c1 (stereo partly specified) | -8%[12.7 µM] | x | -13% | 1% | 22%
Cc1cccc(C)c1OCCCN1CCCC1 | 10µM* | x | 2.5µM* | 50µM* | u
COc1cc(CNn2c(C)n[nH]c2=S)cc(Cl)c1OCC(=O)NC(C)(C)C | x | 7% | 56µM* | -7% | 52%
O=C(CSc1nc(-c2ccccc2)c(-c2ccccc2)[nH]1)N1CCN(S(=O)(=O)c2ccccc2)CC1 | 3.2µM* | x | u | -35% | -1%
COC(=O)C1=C(C)N(Cc2ccccc2)C(=S)N[C@H]1CCc1ccccc1 | 7%[12.7 µM] | x | x | -11% | x
COc1ccc(CNc2nc(N)nc3nc[nH]c23)cc1 | x | x | -9% | x | 21%
CCCn1c(C)cc(/C=C(\C#N)C(=O)OCC(=O)Nc2ccc(OC)c(Cl)c2)c1C | -12% | -8% | -24% | -4% | 10%
CSC1=C(C#N)C(c2ccccc2)C(C(C)=O)=C(C)N1 (stereo unspecified) | 3% | 5% | 11% | -12% | 60%
SMILES | G9a block | L3MBTL1 block | JMJD2A Tudor | BAZ2B inh | HP1b chromo inh
COc1ccc(C)cc1S(=O)(=O)NCC(c1cccnc1)N1CCc2ccccc2C1 (stereo unspecified) | u | x | -32% | u | 26%
Nc1nn(-c2ccccc2)c(N)c1N=Nc1ccc2c(c1)OCO2 | u | -24% | 50µM* | 32µM* | 18µM*
O=C1NCCNC1c1ccccc1 (stereo unspecified) | x | x | -6% | x | 36%
Cc1nn(-c2ccccc2)c(C)c1/C=N/Nc1nc2ccccc2[nH]1 | u | -16% | 56µM* | u | u
COc1ccc(CNC(=O)c2ccc3c(c2)N(Cc2cccc(Cl)c2)C(=O)c2ccccc2S3)c(OC)c1 | -29%[59 µM] | x | -5% | 0% | 27%
Cc1ccc(OCCn2cc(/C=C3\C(=O)NN(c4ccccc4)C3=O)c3ccccc32)cc1 | -12%[59 µM] | -7% | u | u | -9%
